Data on 19 molecules can be found in PubChem BioAssay (EPA / NIEHS).

Activity calls are given as the source filed them. The calls were made as follows: active = hit-call score of the fitted dose curve at least 0.9, where 1 is the maximum; inactive = score below 0.9.

This experiment in a line: CCTE_Shafer_MEA_dev_per_burst_spike_percent: CCTE's Neural Network Formation Assay for Percent of Spikes in a Burst, Shafer Lab (AID 2284032). The procedure: CCTE_Shafer_MEA_dev assay is conducted using Axion Biosystems 48 well microelectrode array (MEA) plates and Maestro recording system. Each well of the MEA plate contains a grid of 16 microelectrodes embedded in the culture surface. Electrically active cells, such as neurons, can be cultured over the electrodes, and electrical activity in these cells can be recorded extracellularly. The spontaneous firing of neurons is captured from each electrode on a microsecond timescale providing both temporally and spatially precise data. […] The CCTE_Shafer_MEA_dev assay uses primary cultures of rat cortical neurons. Recordings are made on days post-plating 5, 7, 9 and 12. As these cultures mature over time, neural networks develop functional activity and form cohesive networks in which electrical activity can be highly coordinated. CCTE_Shafer_MEA_dev_per_burst_spike_percent is 1 of 19 assay components of the CCTE_Shafer_MEA_dev assay. It measures the percentage of spikes (action potential firings) in a single-electrode burst (temporally-clustered group of spikes) as the total number spikes in bursts divided by the total number of spikes during a recording in a microelectrode array (MEA) using Axion Biosystems Maestro 768 channel amplifier with the AxIS adaptive spike detector. The percent of spikes in bursts is averaged across the actively bursting electrodes to report a well-mean value. To collapse across multiple recordings made on days post-plating 5, 7, 9 and 12, the trapezoidal area-under-the-curve of the component is calculated.Data from the assay component CCTE_Shafer_MEA_dev_per_burst_spike_percent was analyzed into 1 assay endpoint. This assay endpoint, CCTE_Shafer_MEA_dev_per_burst_spike_percent, was analyzed in the negative analysis fitting direction relative to DMSO as the negative control and baseline of activity. Using a type of functional reporter, gain or loss-of-signal activity can be used to understand electrical activity.
On the day prior to culture, each well was coated thoroughly with 150 uL of 0.05% polyethyleneimine (PEI, Sigma Cat P3143) in 50 mM HEPES (Sigma Cat H7523) at a pH of 8. The plate was incubated at 37C for one hour. PEI was rinsed out with 500 uL of sterile water three times. Plates were stored at 4C until the day of culture. This culture was plated at a seeding density of 1.5 x 10^5 cells/well on a 48-well MEA plate, prepared as described above. Cells were administered via a 25 uL media/laminin ([…]; Sigma Cat L2020-1MG) drop directly onto the microelectrode array, as adding the cells with the laminin results in better attachment than pre-coating with laminin. After 2 hours, an additional 475 uL of cortical media was added and the cells returned to the incubator. Exposure starts at day 0 of plating and is continued over twelve days of network development until the experiment is terminated. Cells are fed with fresh medium on DIV 5 and 9, following the recordings on those days. The entire volume of media in the well is exchanged and any vehicle or compound treatment is renewed. Complete details are found in OP-NHEERL/ISTD/SBB/TJS/2015-03-r0 (available on request, email shafer.tim@epa.gov). Measurement of the electrical activity is non-invasive, and recordings can be made from the same plate over multiple different days of the culture. In cortical neurons, this allows for the measurement of extracellular action potentials over the period during which networks form in the MEA plate.
As for `FC(F)(F)C(F)(F)C(F)(F)C(F)(F)C(F)(F)C(F)(F)C(F)(F)CCI`, the call was inactive. Regarding `OCC(F)(F)C(F)(F)C(F)(F)C(F)(F)C(F)(F)C(F)(F)CO`, the molecule was classed as inactive. Same read-out and setting: the value for `OCCCCC(F)(F)C(F)(F)C(F)(F)C(F)(F)F` was “inactive”. `C=CC(=O)OCC(F)(F)C(F)(F)C(F)(F)COC(=O)C=C`: the half-maximal activity concentration (AC50) (in general, the concentration at which the activity in the assay is half-maximal) was 4.39 µM (active). With `C=CC(=O)OCCC(F)(F)C(F)(F)C(F)(F)C(F)(F)F`, the call was inactive. On the same count and under the same terms, to `O=C(O)C(F)(F)C(F)(F)C(F)(F)OC(F)(F)F` belongs “inactive”; to `CO[Si](C)(CCC(F)(F)C(F)(F)C(F)(F)C(F)(F)C(F)(F)C(F)(F)F)OC`, “inactive”. As for `NC(=O)C(F)(F)C(F)(F)C(F)(F)C(F)(F)C(N)=O`, the molecule was called inactive. The same measure, in the same setting: to `CNS(=O)(=O)C(F)(F)C(F)(F)C(F)(F)C(F)(F)C(F)(F)C(F)(F)C(F)(F)C(F)(F)F` belongs “inactive”.

Take `OCC(O)CC(F)(F)C(F)(F)C(F)(F)C(F)(F)F` (centres undefined): the molecule was called inactive.

As to `O=S(=O)(O)CCC(F)(F)C(F)(F)C(F)(F)C(F)(F)F`, the molecule was called inactive. The same measure, in the same setting: to `OCC(F)(F)C(F)(F)C(F)(F)C(F)(F)C(F)(F)C(F)(F)C(F)(F)C(F)(F)CO` belongs “inactive”; to `OCC(F)(F)C(F)(F)C(F)(F)CO`, “inactive”. On the same count and under the same terms, to `CCN(CCO)S(=O)(=O)C(F)(F)C(F)(F)C(F)(F)C(F)(F)C(F)(F)C(F)(F)C(F)(F)C(F)(F)F` belongs “inactive”. On the same count and under the same terms, the value for `NC(=O)C(F)(F)C(F)(F)C(F)(F)F` was “inactive”; that for `OC(O)C(F)(F)C(F)(F)F` was “inactive”; that for `NC(=O)C(F)(F)C(F)(F)C(F)(F)C(F)F` was “inactive”. Consider `O=S(=O)(O)CCC(F)(F)C(F)(F)C(F)(F)C(F)(F)C(F)(F)C(F)(F)C(F)(F)C(F)(F)F`, for which the call was inactive.

In the case of `NC(O)(C(F)(F)F)C(F)(F)F`, the molecule was classed as inactive.
